# Shown are actives, neighbours in structure and some others; about 4.1% of the full set was active somewhere.
# hgDAF-12 ag – H. glycines DAF-12 receptor agonists, primary screen, cell-based, luminescence, HEK293, GAL4 fusion, UAS-luciferase; Nuclear hormone receptor DAF-12 (Heterodera glycines), GAL4 fusion; HEK293 GAL4-hgDAF12 UAS-luciferase reporter, agonist luminescence; normalized to butyrate control; activation, % at 6.8 µM; 370,000 tested, 1.8% active; AID 687014, 2013;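 active = activation above a cutoff set at the mean of all screened compounds plus 3 SD, cut at about 10% in these data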;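 note: 0% = DMSO wells and 100% = sodium butyrate wells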
# ssDAF12 agonist – S. stercoralis DAF-12 nuclear receptor activators, primary screen, cell-based, luminescence, HEK293, GRIP1 co-expression, lit1-tk-luc | Nuclear hormone receptor DAF-12 (Strongyloides stercoralis) | activation, % at 6.8 µM | 370,000 tested, 1% active | AID 652126, 2013 | HEK293 ssDAF-12/GRIP1 lit1-tk-luc reporter; % of 3 µM dafachronic acid response;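 active = activation above the mean over all tested compounds plus 3 SD, cut at about 0.9% in these data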;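 note: 0% = DMSO-only wells and 100% = 3 µM delta7-dafachronic acid wells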
# DAX1 inh-1 – DAX1 (NR0B1) inhibitors, primary screen, cell-based, HEK293, Gal4-DAX1, luciferase luminescence. Nuclear receptor subfamily 0 group B member 1 (Homo sapiens), P51843. HEK293 Gal4-DAX1 luciferase reporter. inhibition, % at 6.75 µM. 340,000 tested, 0.99% active;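 active = inhibition above the mean over all tested compounds plus 3 SD, cut at about 4.2% in these data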;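 note: 0% = DAX1-transfected cells with DMSO and 100% = empty-vector control cells with DMSO; inhibition shows as a rise in luminescence from relieved DAX1 repression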
# Target sequence (P51843 207-470 limits assumed): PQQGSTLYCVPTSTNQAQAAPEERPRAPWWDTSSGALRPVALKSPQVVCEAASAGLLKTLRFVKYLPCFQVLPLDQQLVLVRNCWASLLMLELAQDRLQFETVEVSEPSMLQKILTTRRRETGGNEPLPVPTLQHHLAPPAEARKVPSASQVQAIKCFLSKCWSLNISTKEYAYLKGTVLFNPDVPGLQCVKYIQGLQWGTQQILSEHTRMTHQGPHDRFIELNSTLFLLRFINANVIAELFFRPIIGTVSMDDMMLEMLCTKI
# hcDAF-12 act – H. contortus DAF-12 nuclear receptor activators, primary screen, cell-based, luminescence, HEK293, lit1-tk-luc reporter; HEK293 hcDAF-12 lit1-tk-luc reporter; 0% DMSO, 100% Δ7-dafachronic acid; activation, % at 6.8 µM; 370,000 tested, 1.4% active;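 active = activation above the mean of all tested compounds plus 3 SD, cut at about 5.5% in these data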;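 note: 100% = response to 3 µM Δ7-dafachronic acid high control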
# DAX1 inh-2 – DAX1 (NR0B1) inhibitors on StAR promoter, primary screen, cell-based, luminescence, SF-1 (NR5A1), full-length DAX-1; HEK293T StAR-luciferase reporter, SF-1/DAX-1 repression relief; AID 652010, 2013; inhibition, % at 6.8 µM; 370,000 tested, 1.1% active;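 active = inhibition above the mean over all tested compounds plus 3 SD, cut at about 3.6% in these data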;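 note: 0% = DAX-1 cells with DMSO and 100% = cells lacking DAX-1 with DMSO; higher inhibition means more luminescence from relief of DAX-1 repression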
# hgDAF12 ag – H. glycines DAF-12 receptor agonists, confirmation, cell-based, luminescence, HEK293, GAL4-LBD fusion. shares compounds with hgDAF-12 ag. HEK293 GAL4-hgDAF12 luciferase reporter, agonist mode; percent of butyrate response. activation, % at 6.8 µM. 3,300 tested, 80% active. AID 743050, 2013;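 active = mean activation over triplicate wells above the hit cutoff derived from the earlier primary screen, cut at about 11% in these data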;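 note: 0% = DMSO low control and 100% = 2 mM sodium butyrate high control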
# LXR ag 2 – LXR agonists, Gal4 luciferase reporter, confirmation, counter-screen for hgDAF-12 agonist project, cell-based, luminescence, HEK293, H. glycines campaign. shares compounds with hgDAF-12 ag. 24 h. activation, % at 6.8 µM. 3,300 tested, under 10 active;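 active = mean activation of the triplicate above a set limit carried over from the primary screen, none filed active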
# Active calls of the source: *; . = no result given.
SMILES,hgDAF-12 ag,ssDAF12 agonist,DAX1 inh-1,hcDAF-12 act,DAX1 inh-2,hgDAF12 ag,LXR ag 2
COC(=O)[C@]12C[C@H](CC(=O)NCCC(C)C)C(=O)N(CCc3ccc(OC)c(OC)c3)C1=C[C@H](C(C)C)O[C@@H]2C1CC1,-3,-1,.,-1,0,.,.
CCCc1ccc(-c2cc(NC(=O)CSc3nnc(N)s3)n(-c3ccccc3)n2)cc1,14*,0,1,5,4.1*,19*,1
C/C(=C\C(=O)c1sccc1Cl)N(C)C,15*,0,1,3,3,3,0
Cc1cccc(C)c1Nc1nc2ccccc2o1,-2,0,-1,-1,0,.,.
CC(C)(C)c1ccc(C(=O)NC(=S)N2CCCCCC2)cc1,1,-1,0,-1,-1,.,.
O=C1c2ccccc2C(=O)N1CCc1c[nH]c2ccccc12,19*,1,13*,2,3.6*,13*,1
CNC(=O)Nc1ccc(S(N)(=O)=O)cc1,-1,-1,0,-1,0,.,.
CCCC12CN3CCN(CC(C3)/C1=N\NC(=O)c1ccc(F)cc1)C2,13*,-1,0,0,1,2,0
CCNC(=O)C1CCCN(C(=O)c2ccc(C(F)(F)F)cc2)CC1 (stereo unspecified),0,0,.,0,0,.,.
O=C(N/N=C/c1ccc(Br)o1)c1ccc2c(c1)OCCO2,16*,0,1,3,2,11*,1
O=C(O)Cc1csc(NC(=O)c2ccco2)n1,2,0,0,-1,-1,.,.
CN(CC(=O)N1CCc2ccccc21)S(=O)(=O)c1cccs1,13*,0,2,3,3,12*,1
CC1(C)Cc2c(cnn2-c2ccc(F)cc2)C(NC(=O)C(C)(C)O)C1 (stereo unspecified),2,-1,1,0,0,.,.
NS(=O)(=O)c1ccc(NC(=O)c2ccc(Cl)c(S(=O)(=O)NCc3ccco3)c2)cc1,3,-1,0,-1,-3,.,.
Nc1nc(-c2ccc3c(c2)CCCC3)cs1,16*,0,1,2,2,11*,1
CCOC(=O)N/N=C\c1ccccc1OC/C=C/c1ccccc1,14*,0,0,1,-2,8,0
Cc1c(N)ccc(-n2nc3ccccc3n2)c1C,4,-1,.,0,0,.,.
O=C(NCc1ccc(Cl)cc1)c1cnn2ccccc12,18*,0,1,3,3.8*,13*,1
O=C(Cn1cnc2ccccc2c1=O)Nc1ccc2c(c1)OCCO2,17*,0,4,5,3,14*,1
Oc1c(/C=N/Nc2cccc3cccnc23)ccc2ccccc12,0,0,1,1,1,.,.
COc1ccc(/C=N/Nc2ncc(Br)cn2)c(OC)c1,16*,0,3,1,2,15*,1
Cc1ccc2nc(-c3ccc4c(c3)NC(=O)CO4)cn2c1,14*,0,3,4,4.5*,14*,1
O=C(N/N=C/c1ccc([N+](=O)[O-])o1)c1ccc2c(c1)OCO2,-13,-2,-3,-6,-6,.,.
Cc1nc2ccc(NC(=O)CSc3ccccc3)cc2s1,13*,0,0,3,3,17*,1
O=C(Nc1ccccn1)c1cc(-c2ccc(Cl)s2)nc2ccccc12,2,-1,-1,0,-2,.,.
SMILES,hgDAF-12 ag,ssDAF12 agonist,DAX1 inh-1,hcDAF-12 act,DAX1 inh-2,hgDAF12 ag,LXR ag 2
O=C(Nc1ccc(Br)cc1)c1ccccc1Br,13*,0,4.9*,3,1,16*,1
COc1ccc(CCC(=O)NNC(=S)NCc2ccc(F)cc2)cc1,14*,-1,4,-2,-1,0,0
Fc1ccccc1Cn1ccc2ccc(-c3ccc4ccn(Cc5ccccc5F)c4c3)cc21,3,-1,.,-2,-1,.,.
Nc1nnc(-c2ccc(Cl)cc2Cl)s1,15*,-1,1,2,1,10,0
Cc1ccc(NC(=S)NNC(=O)c2nn(C)c(C)c2Cl)cc1,16*,0,6.5*,3,3,10,0
CC(C)[C@H](NC(=O)CC1CCCC1)C(=O)N1CCC[C@H]1C(=O)NCc1ccccc1,-1,-1,.,0,0,.,.
O=C(Nc1cccc(C(F)(F)F)c1)OC1CC2CC1[C@H]1CCCCN1[C@H]2Cc1ccccc1 (stereo partly specified),0,-1,.,-1,-1,.,.
COc1ccc(/C=C/C(=O)Nc2ccccc2)cc1OC,17*,0,0,2,3,10,0
O=S1(=O)c2c(cccc2N2CCSCC2)Oc2ccccc2CN1Cc1cn(Cc2cccc(C(F)(F)F)c2)nn1,-1,-1,.,-3,0,.,.
CCOc1ccc(NC(=O)CSc2cn[nH]n2)cc1,-4,-1,0,-1,1,.,.
O=C(/C=C/c1ccc(-c2ccccc2)cc1)NC1=NCCS1,18*,0,.,4,.,14*,0
CCC(C)n1c(/C=C/c2ccccc2)nc2ccccc21 (stereo unspecified),3,-1,-1,2,0,.,.
CCNC(=O)COc1ccc(Br)cc1Cl,4,-1,-1,0,0,.,.
Clc1c(CSc2nc3ccccc3o2)nc2sccn12,24*,1,3,5,4.1*,20*,1
Cc1ccc(S(=O)(=O)N2CCCC2C(=O)N2CCc3ccccc3C2)cc1 (stereo unspecified),-3,-1,.,0,0,.,.
Fc1ccc2nc(Nc3nc4cc5c(cc4s3)OCCO5)sc2c1,15*,1.5*,1,2,4.2*,5,1
Cc1ccc([N+](=O)[O-])cc1NC(=O)C1CCN(S(C)(=O)=O)CC1,1,-2,-1,0,1,.,.
O=C(NCC1CCCO1)c1sc2ccccc2c1Cl (stereo unspecified),14*,-1,2,3,3,10,0

# High-throughput results as filed in PubChem BioAssay.
